The source made the active and inactive calls.

Experiment [1] can be described thus: compounds binding Alexa647 anti-His antibody – biochemical, small-molecule microarray, 635 nm fluorescence, artefact control for SMM control protein annotation, primary screen (AID 1128).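 Further: score merges feature fluorescence with signal-to-noise for each printed compound spot.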 The note with it: higher = more signal.
The subject of experiment [2] is Human papillomavirus type 1a E7 protein (residues 1-88). Put plainly: HPV1a E7 small-molecule binders, primary screen, biochemical, small-molecule microarray, residues 1-88, 635 nm (AID 1129). The note with it: small-molecule microarray binding, fluorescence 635 nm; higher = more signal.
Experiment [3] has as its target Focal adhesion kinase 1 (Homo sapiens) (UniProt Q05397). Put plainly: PTK2 protein binding on printed compound slides – biochemical, small-molecule microarray, 635/667 nm fluorescence, BSA, DTT, primary screen (AID 1130).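 Further: composite of spot emission at 667 nm and signal to noise over triplicate slides.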 Conditions: 635 nm fluorescence, higher = more signal.
The subject of experiment [4] is Fibrinogen (Alexa647-labelled). Put plainly: Alexa647-fibrinogen binding to printed small molecules – biochemical, small-molecule microarray, 635/667 nm fluorescence, artefact control for SMM control-protein annotation, profiling panel (AID 1131).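 Further: z-score merges 667 nm fluorescence with per-spot signal-to-noise over triplicate slides.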 The note with it: fibrinogen-A647 binding fluorescence, higher = more signal.
The target of experiment [5] is Follistatin (Homo sapiens) (UniProt P19883). Put plainly: FST protein binding to printed compounds – biochemical, small-molecule microarray, 635/667 nm fluorescence, primary screen (AID 1132). Conditions: 635 nm fluorescence, higher = more signal.
Chain of Follistatin (Homo sapiens) (P19883 whole entry, looked up): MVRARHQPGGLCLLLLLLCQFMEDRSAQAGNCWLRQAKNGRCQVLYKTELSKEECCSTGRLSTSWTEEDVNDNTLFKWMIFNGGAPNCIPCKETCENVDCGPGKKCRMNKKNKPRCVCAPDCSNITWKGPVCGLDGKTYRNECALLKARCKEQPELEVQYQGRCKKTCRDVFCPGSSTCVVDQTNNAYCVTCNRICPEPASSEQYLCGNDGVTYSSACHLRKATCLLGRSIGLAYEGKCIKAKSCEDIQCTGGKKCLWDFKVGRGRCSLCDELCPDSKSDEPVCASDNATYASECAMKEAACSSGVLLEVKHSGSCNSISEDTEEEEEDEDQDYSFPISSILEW
Experiment [6] addresses Fibroblast growth factor 2 (Homo sapiens) (UniProt P09038). Kind of experiment: basic fibroblast growth factor binding to printed compounds – biochemical, small-molecule microarray, 635/667 nm fluorescence, primary screen (AID 1133). The note with it: FGF2, fluorescence 635/667, higher = more signal.
Experiment [7] in a line: JC-1 mitochondrial potential readout, lung cancer cells – cell-based, A549, JC-1 fluorescence, basal, 24 h, 100 nL, profiling panel (AID 1138).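 Further: A549 lung adenocarcinoma cells under basal conditions with no added stimulus; test concentration not given here.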 Conditions: higher = more signal.
The next experiment deals with Lefty1. Kind of experiment: Lefty1 protein binding to printed compounds – biochemical, small-molecule microarray, 635/667 nm fluorescence, primary screen (AID 1139). Conditions: fluorescence 635/667, higher = more signal.
In experiment [8] the test system is wheat germ agglutinin (Triticum aestivum), Alexa647-labelled. Put plainly: Alexa647-WGA lectin binding to printed small molecules – biochemical, small-molecule microarray, 635/667 nm fluorescence, artefact control for SMM control-protein annotation, profiling panel (AID 1140).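 Further: score merges 667 nm feature emission with signal to noise over triplicate slides.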 Conditions: WGA-A647 binding, 635 nm fluorescence, higher = more signal.
For experiment [9], the target named is Luciferin 4-monooxygenase (Photinus pyralis) (UniProt P08659). Put plainly: inhibition of purified Photinus pyralis luciferase – biochemical, luminescence, purified enzyme, 2006 set, primary screen (AID 1141).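 Further: cell-free assay with purified firefly luciferase at 100 ng per well in PBS; test concentration not given here.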 The note with it: purified firefly luciferase, SteadyGlo luminescence, 30 min; higher = more signal, called active from +8 up or from −8 down.
Chain of Luciferin 4-monooxygenase (Photinus pyralis) (P08659 whole entry, looked up): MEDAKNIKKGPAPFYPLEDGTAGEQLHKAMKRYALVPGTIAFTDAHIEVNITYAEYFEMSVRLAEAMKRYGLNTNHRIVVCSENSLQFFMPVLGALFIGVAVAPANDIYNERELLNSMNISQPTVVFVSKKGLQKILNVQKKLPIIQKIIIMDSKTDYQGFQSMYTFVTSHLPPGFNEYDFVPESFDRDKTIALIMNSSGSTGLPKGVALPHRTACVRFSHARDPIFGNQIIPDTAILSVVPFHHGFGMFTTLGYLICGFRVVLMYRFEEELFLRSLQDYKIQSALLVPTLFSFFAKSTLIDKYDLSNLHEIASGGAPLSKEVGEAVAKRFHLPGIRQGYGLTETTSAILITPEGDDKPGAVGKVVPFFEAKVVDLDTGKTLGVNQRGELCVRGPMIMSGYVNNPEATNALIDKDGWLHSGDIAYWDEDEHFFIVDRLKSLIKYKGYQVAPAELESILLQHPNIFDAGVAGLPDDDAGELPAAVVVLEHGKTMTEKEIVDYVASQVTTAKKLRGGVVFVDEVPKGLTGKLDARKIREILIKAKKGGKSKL

Chain of Focal adhesion kinase 1 (Homo sapiens) (Q05397 whole entry, looked up): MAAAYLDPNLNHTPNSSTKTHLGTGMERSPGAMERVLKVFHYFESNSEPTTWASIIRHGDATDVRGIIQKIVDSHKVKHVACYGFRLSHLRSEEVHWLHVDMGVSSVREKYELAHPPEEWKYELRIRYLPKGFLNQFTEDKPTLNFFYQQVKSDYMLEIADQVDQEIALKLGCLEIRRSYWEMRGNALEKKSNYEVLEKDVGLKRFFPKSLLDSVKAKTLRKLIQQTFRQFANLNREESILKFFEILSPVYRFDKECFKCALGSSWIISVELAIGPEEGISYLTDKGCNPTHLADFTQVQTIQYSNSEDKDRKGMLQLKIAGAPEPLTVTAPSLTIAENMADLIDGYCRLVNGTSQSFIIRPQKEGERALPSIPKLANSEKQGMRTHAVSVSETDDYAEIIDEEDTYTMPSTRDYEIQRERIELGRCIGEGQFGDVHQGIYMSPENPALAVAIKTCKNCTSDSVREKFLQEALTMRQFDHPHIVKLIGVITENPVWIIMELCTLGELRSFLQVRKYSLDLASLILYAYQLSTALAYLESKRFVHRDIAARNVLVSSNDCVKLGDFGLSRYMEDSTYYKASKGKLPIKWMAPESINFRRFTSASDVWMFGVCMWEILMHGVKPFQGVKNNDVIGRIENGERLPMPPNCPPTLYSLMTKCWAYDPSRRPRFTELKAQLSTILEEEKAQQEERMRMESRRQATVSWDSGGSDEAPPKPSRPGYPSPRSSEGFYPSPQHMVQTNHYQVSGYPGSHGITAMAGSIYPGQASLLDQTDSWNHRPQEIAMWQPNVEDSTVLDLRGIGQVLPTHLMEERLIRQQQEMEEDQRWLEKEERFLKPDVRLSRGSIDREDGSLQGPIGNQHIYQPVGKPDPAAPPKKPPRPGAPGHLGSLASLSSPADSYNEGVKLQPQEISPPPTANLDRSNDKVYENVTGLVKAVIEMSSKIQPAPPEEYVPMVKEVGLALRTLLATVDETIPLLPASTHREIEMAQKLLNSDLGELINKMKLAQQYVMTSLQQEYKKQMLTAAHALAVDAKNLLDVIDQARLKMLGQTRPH
Chain of Fibroblast growth factor 2 (Homo sapiens) (P09038 whole entry, looked up): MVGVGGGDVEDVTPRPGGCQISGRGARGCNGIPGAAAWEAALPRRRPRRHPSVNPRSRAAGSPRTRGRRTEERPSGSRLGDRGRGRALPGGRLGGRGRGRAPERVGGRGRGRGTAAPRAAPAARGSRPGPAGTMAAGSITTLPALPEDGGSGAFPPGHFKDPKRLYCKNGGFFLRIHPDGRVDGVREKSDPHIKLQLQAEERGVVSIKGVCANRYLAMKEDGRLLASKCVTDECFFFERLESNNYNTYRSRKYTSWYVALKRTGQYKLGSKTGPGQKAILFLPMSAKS

Take `CCCC[C@@H](O)C1=C(COc2ccccc2)Cn2c(=O)n(-c3ccccc3)c(=O)n2[C@H]1CO`: the composite z-score is -0.265 in [1]; -0.476 in experiment [2]; -0.103 in experiment [3]; 0.729 in experiment [4]; -0.28 in experiment [5]; -0.242 in experiment [6]. In addition, the composite z-score in the experiment on Lefty1 was -0.193; in [8], 0.31. Moreover, the results for the z-score in [7] and in experiment [9] were 0.363 and -1.79 (inactive), respectively.

As to `COCC(=C=CC[C@@H](O)c1ccccc1OCCO)C[C@@H](O)c1ccccn1`, the composite z-score in experiment [1] is -0.415; in experiment [2], 0.845; in experiment [3], 0.287; in [4], -0.853; in [5], 0.968; in [6], 0.466. The values for the composite z-score (in the experiment on Lefty1; in experiment [8]) were 0.913 and 0.293, respectively. Further, the z-score in experiment [7] is -0.00359; in [9], -0.578 (inactive).

Regarding `CC(C)C[C@@H]1NC(=O)[C@@H]2C[C@H](C(=O)NCCCC[N+](C)(C)C)[C@H](c3cccc(OCCO)c3)N2C1=O`, the composite z-score in [1] is 2.63; in experiment [2], 0.235; in experiment [3], -0.584; in [4] it was -0.173; in experiment [5], 1.45; in experiment [6] it was 1.38. Further, the composite z-score in the experiment on Lefty1 is 1.47; in [8], -0.445. Moreover, the z-score is -0.69 in [7] and -0.45 (inactive) in [9].

On to `CC(C)(C)OC(=O)CC[C@@]1(C(=O)N2CCCCC2)N=C(c2ccc(OCCCO)cc2)O[C@@H]1c1ccccc1CN=[N+]=[N-]`, for which the composite z-score in experiment [1] was determined as 3.24; in experiment [2], 1.21; in experiment [3], 1.26; in experiment [4], 1.03; in experiment [5], 1.04; in [6], 0.0627. Further, the composite z-score in the experiment with Lefty1 was determined as 0.0215; in experiment [8], 1.35. The z-score in [7] is 1.58; in experiment [9] it was -0.931 (inactive).

`CN(C)C(=O)[C@]1(Cc2ccccc2N=[N+]=[N-])N=C(c2ccc(OCCCO)cc2)O[C@@H]1c1ccccc1CN=[N+]=[N-]`: the composite z-score in experiment [1] turned out to be 1.28; in [2], 1.25; in experiment [3], 0.651; in [4], 1.06; in [5] it was 1.23; in experiment [6], 1.06. Moreover, the composite z-score with Lefty1 was 0.624; in experiment [8] it was 0.763. Further, the figures for the z-score in experiment [7] and in experiment [9] were 0.417 and -0.307 (inactive), respectively.

In the case of `C=CCC(OC(C)=O)[C@@H]1[C@@H](N(Cc2cccc3ccccc23)C(=O)c2ccc(C)cc2)c2cc(OCCCO)ccc2N1C(=O)c1ccc2ccccc2c1` (stereo not given in full), the composite z-score was -0.204 in experiment [1]; 0.133 in experiment [2]; 0.0096 in experiment [3]; 0.189 in [4]; 0.672 in experiment [5]; 0.123 in experiment [6]. In addition, the composite z-score with Lefty1 is 0.102; in experiment [8], -0.193. Further, the z-score is 1.15 in [7] and -0.195 (inactive) in [9].

As to `COCCOC(=O)N1C(=O)[C@@]2(c3cc(C#CC4(O)CCCCCC4)ccc31)[C@H](C(=O)N1CCN(c3ncccn3)CC1)[C@H]1C(=O)O[C@H](c3ccccc3)[C@H](c3ccccc3)N1[C@@H]2c1ccc(O)cc1`, the composite z-score in experiment [1] was 1.47; in experiment [2], 1.19; in experiment [3], 0.206; in experiment [4], 0.676; in experiment [5], 0.91; in experiment [6] it was 0.35. The composite z-score with Lefty1 stood at 0.354; in experiment [8], 1.04. Also, the z-score in experiment [7] is -0.328; in [9] it was -1.46 (inactive).

Turning to `CC(C)N1C(=O)c2ccccc2[C@](C)(C(=O)O)[C@@H]1c1ccc(CO)cc1`, the composite z-score in [1] is 0.181; in [2], -1.44; in [3] it was -0.0258; in experiment [4], -1.34; in experiment [5], -0.509; in [6], -0.977. The composite z-score with Lefty1 is -0.82; in experiment [8], -0.36. For the same compound, the z-score in [7] was -0.359; in experiment [9] it was 0.883 (inactive).

Turning to `COCCCNC(=O)[C@]1(CCS(=O)(=O)c2ccccc2)N=C(c2ccc(OCCCO)cc2)O[C@@H]1c1ccccc1`, the composite z-score in experiment [1] came out at 1.85; in experiment [2], 1.27; in experiment [3] it was 1.57; in experiment [4] it was 0.997; in experiment [5], 0.892; in [6], 1.36. The composite z-score in the experiment with Lefty1 is 0.136; in [8], 0.455. In addition, the z-score in [7] was 1.3; in experiment [9], -1.45 (inactive).

For `[N-]=[N+]=NCc1ccccc1[C@H]1OC(c2ccc(OCCCO)cc2)=N[C@@]1(Cc1ccccc1)C(N)=O`, the composite z-score in [1] is 1.85; in experiment [2], 1.24; in [3], 0.5; in experiment [4] it was 1.04; in [5], 0.405; in [6], -0.135. The composite z-score with Lefty1 is -0.572; in experiment [8], 1.37. Moreover, the results for the z-score in [7] and in experiment [9] were 2.44 and -1.89 (inactive), respectively.

For the compound `[N-]=[N+]=NCc1ccccc1[C@H]1OC(c2ccc(OCCCO)cc2)=N[C@@]1(Cc1ccccc1N=[N+]=[N-])C(=O)NCCN1CCOCC1`, the composite z-score was determined as 2.01 in experiment [1]; 1.27 in experiment [2]; 0.387 in experiment [3]; 0.981 in experiment [4]; 1.27 in [5]; 0.939 in experiment [6]. In addition, the composite z-score was determined as 0.631 in the experiment on Lefty1 and 1.2 in experiment [8]. The figures for the z-score in experiment [7] and in [9] were 1.57 and -2.69 (inactive), respectively.

In the case of `O=C1C[C@@](C(=O)NCc2ccccc2)(c2ccc([N+](=O)[O-])cc2)[C@@H](c2ccc(CO)cc2I)N1C1CCCCC1`, the composite z-score in [1] came to 1.12; in [2], 1.2; in [3] it was 0.532; in [4], 0.805; in experiment [5] it was 1.43; in experiment [6] it was 1.25. Moreover, the composite z-score turned out to be 0.721 in the experiment on Lefty1 and 0.411 in experiment [8]. In addition, the z-score is -0.0219 in experiment [7] and -1.2 (inactive) in experiment [9].

Take `COC(=O)[C@@]1(Cc2ccccc2)[C@H]2c3cc(C(=O)N(C)C)n(Cc4ccc(O)c(OC)c4)c3C[C@H]2CN1C(=O)c1ccccc1`: the composite z-score in experiment [1] is 2.42; in experiment [2] it was 1.11; in [3], 1.12; in [4], 0.418; in experiment [5], 0.465; in experiment [6], -0.875. Further, the composite z-score was -0.239 with Lefty1 and -0.0465 in experiment [8]. Also, the values for the z-score in experiment [7] and in experiment [9] were -1.29 and 1.19 (inactive), respectively.

For the compound `C=CC[C@@]1(C(=O)NCCN2CCOCC2)N=C(c2ccc(OCCCO)cc2)O[C@@H]1c1ccccc1`, the composite z-score is 0.432 in [1]; 1.24 in [2]; 0.49 in [3]; 0.755 in [4]; 1.46 in experiment [5]; 1.73 in experiment [6]. Moreover, the values for the composite z-score (with Lefty1; in experiment [8]) were 1.55 and 0.978, respectively. In addition, the z-score in experiment [7] was -0.185; in [9] it was -0.43 (inactive).
